Source: PubChem BioAssay (Tox21)
Results filed as inconclusive are left out. Activity calls are given as the source filed them. Unless noted, the call rests on the fitted dose curve; in most records, active means well fitted curve in the direction sought with a large enough effect in the repeat runs; inconclusive means weak or mixed curves; inactive means no such curve, though single readings can be large; an effect the other way counts as inactive or inconclusive.

Key:
[1] = qHTS assay for small molecule agonists of the p53 signaling pathway (AID 651631; calls by dose curve; further: nearly all actives have a fitted effect of over 15% in size)
In short: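 HCT-116 cells carrying a beta-lactamase reporter under p53 response elements were dosed with compound for 16 h at 37 °C. LiveBLAzer B/G FRET substrate was then added for 2 h at room temperature, and fluorescence intensity was read to detect pathway agonism.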

[2] = qHTS assay for small molecules that induce genotoxicity in human embryonic kidney cells expressing luciferase-tagged ATAD5 (AID 651632); further: nearly all actives have a fitted effect of over 15% in size
In short: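 Test compounds were delivered by pin tool onto HEK293T reporter cells (2,000/well) expressing ATAD5 fused to luciferase. After 16 hr at 37C, 5% CO2, Amplite was added for 30 min at room temperature and luminescence was measured.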

[3] = qHTS assay for small molecule agonists of the p53 signaling pathway - cell viability (AID 651633; calls by dose curve;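 further: p53RE-bla HCT reporter cells with a stable beta-lactamase p53 reporter; series mostly up to about 83 µM; nearly all actives have a fitted effect of over 30% in size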)
In short: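 p53RE-bla cells were treated with compound for 16 hours at 37 C. Cytotoxicity was then measured as CellTiter-Glo luminescence after 30 min at room temperature.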

[4] = qHTS assay for small molecules that induce genotoxicity in human embryonic kidney cells expressing luciferase-tagged ATAD5 - cell viability (AID 651634; calls by dose curve; further: nearly all actives have a fitted effect of over 25% in size)
In short: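 Quantitative high-throughput format. HEK293T cells expressing ATAD5 fused to luciferase were plated at 2,000 cells/well and treated 15.5 hr with compound versus DMSO. Viability was determined by fluorescent live-cell protease substrate, 30 min at 37C.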

[5] = qHTS assay for small molecule disruptors of the mitochondrial membrane potential - cell viability (AID 720634; calls by dose curve;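 further: human HepG2 liver cancer cells; series mostly up to about 83 µM; nearly all actives have a fitted effect of over 20% in size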)
In short: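 Same-well counter-screen: following the MMP dye addition, CellTiter-Glo was added to 1 hr compound-treated HepG2 cells and luminescence read after 30 min at room temperature.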

[6] = qHTS assay for small molecule disruptors of the mitochondrial membrane potential (AID 720635)
In short: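 HepG2 cells exposed to compound 1 hr at 37C, then Mito-MPS dye 30 min. Ratio read of aggregate (540/590 nm) versus monomer (490/535 nm) fluorescence.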

[7] = qHTS assay to test for compound auto fluorescence at 590 nm (red) in HepG2 cells (AID 720674)
In short: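 Fluorescence at 590 nm emission following 540 nm excitation was recorded from HepG2 wells one hour after compound transfer, with DMSO-only wells as vehicle and Rose Bengal sodium equivalency as the scale.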

[8] = qHTS assay to test for compound auto fluorescence at 535 nm (green) in HepG2 cells (AID 720675)
[9] = qHTS assay to test for compound auto fluorescence at 460 nm (blue) in HEK293 cells (AID 720678)
In short: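 Blue read-out at excitation 405 nm and emission 460 nm follows overnight compound exposure of HEK293 cells at 37C in 5% CO2. Activity is given as auto fluorescence equivalency to triamterene.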

[10] = qHTS assay to test for compound auto fluorescence at 535 nm (green) in HEK293 cells (AID 720680)
[11] = qHTS assay to test for compound auto fluorescence at 460 nm (blue) in HEK293 cell free culture (AID 720681)
In short: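 Compounds were added to cell-free DMEM with 10% FBS and fluorescence read directly. The blue channel used 405 nm excitation and 460 nm emission, with triamterene as the reference fluorophore.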

[12] = qHTS assay to test for compound auto fluorescence at 535 nm (green) in HEK293 cell free culture (AID 720682)
In short: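 Green-label autofluorescence (485 nm excitation, 535 nm emission) measured on compound added to cell-free culture medium (DMEM, 10% FBS). Output is expressed relative to fluorescein.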

[13] = qHTS assay to test for compound auto fluorescence at 590 nm (red) in HEK293 cell free culture (AID 720683)
In short: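 Cell-free wells of DMEM with 10% FBS received compound, and intrinsic fluorescence was read at excitation/emission 540/590 nm. Values expressed as equivalence to Rose Bengal sodium.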

[14] = qHTS assay to test for compound auto fluorescence at 590 nm (red) in HepG2 cell free culture (AID 720684)
In short: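 Rose Bengal sodium served as the reference for red signal. Test compounds were dispensed into serum-containing MEM (10% FBS) without cells, and plates were read at 540/590 nm.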

[15] = qHTS assay to test for compound auto fluorescence at 460 nm (blue) in HepG2 cells (AID 720687)
In short: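 HepG2 cells in MEM with 10% FBS, attached overnight at 37 C, were exposed to compound or DMSO for 1 hr at 37 C, 5% CO2. Blue fluorescence was read at 405/460 nm, with triamterene as reference fluorophore.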

[16] = qHTS assay to test for compound auto fluorescence at 590 nm (red) in HEK293 cells (AID 720679)
In short: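 Red channel, Ex/Em 540/590nm; signal expressed as equivalency to Rose Bengal sodium. HEK293, 2,000 cells/well, 10% dialyzed FBS; 23 nL compound pinned after 4-5 hr attachment; overnight 37C/5% CO2 before reading.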

[17] = qHTS assay to test for compound auto fluorescence at 460 nm (blue) in HepG2 cell free culture (AID 720685)
In short: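 Cell-free plates of MEM plus 10% FBS received 23 nL compound or DMSO vehicle; blue-channel (405/460 nm) intensity scored against triamterene as reference fluorophore.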

[18] = qHTS assay to test for compound auto fluorescence at 535 nm (green) in HepG2 cell free culture (AID 720686)
[19] = target: Glucocorticoid receptor (Homo sapiens) (UniProt P04150); assay: qHTS assay to identify small molecule agonists of the glucocorticoid receptor (GR) signaling pathway (AID 720691; active means well fitted activation curve with a large enough effect in the signal ratio in the repeat runs, not every such curve was filed as active; the % refers to the signal ratio)
In short: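 A HeLa cervical cancer line expressing GR and a glucocorticoid response element-driven beta-lactamase gene is treated with compounds for 18 h; LiveBLAzer B/G FRET substrate is then applied and fluorescence read.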

[20] = target: Glucocorticoid receptor (Homo sapiens) (UniProt P04150); assay: qHTS assay to identify small molecule antagonists of the glucocorticoid receptor (GR) signaling pathway (AID 720692; active means well fitted inhibition curve with a large enough effect in the signal ratio in the repeat runs, not every such curve was filed as active; the % refers to the signal ratio)
In short: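 GRE-bla HeLa line, dex-stimulated (5 nM final). Compound exposure 18 h, 37 C. Beta-lactamase FRET read after 2 h RT substrate.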

Measured: Potency

Chain of Glucocorticoid receptor (Homo sapiens) (P04150 whole entry, looked up): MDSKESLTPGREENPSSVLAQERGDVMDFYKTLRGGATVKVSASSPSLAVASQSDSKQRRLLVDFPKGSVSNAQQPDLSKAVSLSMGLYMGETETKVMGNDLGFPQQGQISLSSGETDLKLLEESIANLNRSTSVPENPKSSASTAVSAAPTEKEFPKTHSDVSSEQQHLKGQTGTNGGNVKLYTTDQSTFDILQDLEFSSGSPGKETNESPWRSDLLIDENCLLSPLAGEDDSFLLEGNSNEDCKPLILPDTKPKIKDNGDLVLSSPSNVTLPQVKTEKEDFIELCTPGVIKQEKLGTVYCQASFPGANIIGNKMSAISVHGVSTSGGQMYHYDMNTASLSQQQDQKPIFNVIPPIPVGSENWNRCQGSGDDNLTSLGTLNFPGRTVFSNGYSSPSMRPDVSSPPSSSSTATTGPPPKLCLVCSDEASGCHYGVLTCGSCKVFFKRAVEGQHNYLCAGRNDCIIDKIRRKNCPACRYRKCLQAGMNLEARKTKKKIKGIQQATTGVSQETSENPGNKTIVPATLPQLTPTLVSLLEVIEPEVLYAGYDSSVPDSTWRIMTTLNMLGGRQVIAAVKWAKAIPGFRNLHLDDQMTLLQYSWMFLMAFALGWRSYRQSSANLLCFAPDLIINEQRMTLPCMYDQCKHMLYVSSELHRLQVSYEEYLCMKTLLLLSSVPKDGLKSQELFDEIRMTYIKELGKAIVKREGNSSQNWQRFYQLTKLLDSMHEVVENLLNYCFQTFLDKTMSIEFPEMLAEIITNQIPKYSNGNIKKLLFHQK

ClC1=C(Cl)C1(Cl)Cl
inactive: [1] | [2] | [3] | [4] | [5] | [6] | [7] | [8] | [9] | [10] | [11] | [12] | [13] | [14] | [15]

CC12CC3CC(C)(C1)CC(N)(C3)C2
inactive: [1] | [2] | [3] | [4] | [5] | [6] | [7] | [8] | [9] | [16] | [11] | [12] | [13] | [14] | [17] | [18] | [15] | [19] | [20]

Cc1cn([C@H]2C[C@H](F)[C@@H](CO)O2)c(=O)[nH]c1=O
inactive: [1] | [2] | [3] | [4] | [5] | [6] | [7] | [8] | [9] | [16] | [10] | [11] | [12] | [13] | [14] | [17] | [15] | [19] | [20]

CC(C)C(=O)OCCOc1ccccc1
inactive: [1] | [2] | [3] | [4] | [5] | [6] | [7] | [8] | [9] | [16] | [10] | [11] | [12] | [13] | [14] | [17] | [18] | [15] | [20]

CC(=O)c1ccc[nH]1
inactive: [1] | [2] | [3] | [4] | [5] | [6] | [7] | [8] | [16] | [11] | [12] | [13] | [14] | [17] | [18] | [15] | [20]

C=CC(=O)NC(C)C
inactive: [1] | [2] | [3] | [4] | [5] | [6] | [7] | [8] | [9] | [10] | [11] | [12] | [13] | [14] | [17] | [18] | [15] | [20]

CC(=O)N[C@@H](Cc1ccc(O)cc1)C(=O)O
inactive: [1] | [2] | [3] | [4] | [5] | [6] | [8] | [9] | [10] | [11] | [12] | [13] | [14] | [17] | [18] | [15] | [19] | [20]
